Test results taken from PubChem BioAssay (Tox21).
Records with an inconclusive call do not appear. Active and inactive are the calls of the source. Calls come from the whole dose curve; as a rule, active = well fitted curve in the direction sought with a large enough effect in the repeat runs; inconclusive = weak or mixed curves; inactive = no such curve, though single readings can be large; an effect the other way counts as inactive or inconclusive.

Columns and labels:
[1] = qHTS RealTime-Glo MT Cell Viability Assay in HepG2 cells - 24 hour (AID 1224867); note: nearly all actives have a fitted effect of over 50% in size
Summary of the method: (§1)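 HepG2 cells (600/well) were dispensed with RealTime-Glo reagents, incubated 5 h at 37 °C, then treated with compounds in DMSO for up to 40 h. Nonlytic NanoLuc luminescence reflecting viable cells was read at each stated time point.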

[2] = qHTS RealTime-Glo MT Cell Viability Assay in HEK293 cells - 32 hour (AID 1224868); note: top concentration of the series differs between compounds; nearly all actives have a fitted effect of over 50% in size
Summary of the method: (§2)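 HEK293 cells seeded with NanoLuc/prosubstrate reagent, rested 5 h at 37 C, then dosed and kept at 37 C up to 40 h. Nonlytic real-time luminescence from viable cells read at 0, 8, 16, 24, 32 and 40 h.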

[3] = A CellTox Green Cytotoxicity Assay to monitor cytotoxicity in HEK293 cells - 0 hour (AID 1224869); note: nearly all actives have a fitted effect of over 50% in size
Summary of the method: (§3)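 Cells (HEK293, 600/well) and dye reagent are dispensed together. After 5 h at 37 C, 23 nL compound is pinned in. Plates stay at 37 C for 40 h with fluorescence read at 0h, 8h, 16h, 24h, 32h and 40h.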

[4] = qHTS RealTime-Glo MT Cell Viability Assay in HepG2 cells - 40 hour (AID 1224870); note: nearly all actives have a fitted effect of over 50% in size
Summary of the method: (§4)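 HepG2 cells (600/well) mixed with RealTime-Glo MT reagent, settled 5 h at 37 C/5% CO2 before compound addition. Nonlytic NanoLuc luminescence from viable-cell prosubstrate reduction read repeatedly during 40 h treatment at 37 C.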

[5] = A CellTox Green Cytotoxicity Assay to monitor cytotoxicity in HEK293 cells - 40 hour (AID 1224871); note: nearly all actives have a fitted effect of over 45% in size
Summary of the method: as §3

[6] = qHTS RealTime-Glo MT Cell Viability Assay in HEK293 cells - 16 hour (AID 1224872)
Summary of the method: as §2

[7] = qHTS RealTime-Glo MT Cell Viability Assay in HepG2 cells - 8 hour (AID 1224873); note: nearly all actives have a fitted effect of over 55% in size
Summary of the method: as §4

[8] = qHTS RealTime-Glo MT Cell Viability Assay in HEK293 cells - 40 hour (AID 1224874); details: RealTime-Glo luminescence, stronger effect = lower value; note: nearly all actives have a fitted effect of over 50% in size
Summary of the method: (§5)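 Real-time viability in HEK293: signal arises when living cells convert a prosubstrate for NanoLuc in the medium, so luminescence tracks viable cell number. Compound (23 nL, DMSO) added 5 h post-seeding; kinetic reads at 0–40 h, 37 C.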

[9] = A CellTox Green Cytotoxicity Assay to monitor cytotoxicity in HEK293 cells - 24 hour (AID 1224875); note: series mostly up to about 77 µM; nearly all actives have a fitted effect of over 45% in size
Summary of the method: as §3

[10] = qHTS RealTime-Glo MT Cell Viability Assay in HepG2 cells - 32 hour (AID 1224877); note: nearly all actives have a fitted effect of over 55% in size
Summary of the method: as §1

[11] = A CellTox Green Cytotoxicity Assay to monitor cytotoxicity in HepG2 cells - 40 hour (AID 1224879); note: nearly all actives have a fitted effect of over 40% in size
Summary of the method: (§6)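 Cells and non-lytic dye reagent are dispensed together (600 HepG2 cells/well) and incubated 5 h before DMSO compound transfer. Kinetic fluorescence is then recorded in the same wells during 40 h at 37 C.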

[12] = qHTS RealTime-Glo MT Cell Viability Assay in HEK293 cells - 0 hour (AID 1224880); note: nearly all actives have a fitted effect of over 45% in size; note: potency is the fitted concentration of half-maximal effect
Summary of the method: as §5

[13] = A CellTox Green Cytotoxicity Assay to monitor cytotoxicity in HEK293 cells - 32 hour (AID 1224881); note: nearly all actives have a fitted effect of over 40% in size
Summary of the method: as §3

[14] = A CellTox Green Cytotoxicity Assay to monitor cytotoxicity in HepG2 cells - 0 hour (AID 1224882); note: nearly all actives have a fitted effect of over 35% in size
Summary of the method: as §6

[15] = A CellTox Green Cytotoxicity Assay to monitor cytotoxicity in HepG2 cells - 32 hour (AID 1224883); note: nearly all actives have a fitted effect of over 50% in size
Summary of the method: as §6

[16] = A CellTox Green Cytotoxicity Assay to monitor cytotoxicity in HEK293 cells - 8 hour (AID 1224884); note: nearly all actives have a fitted effect of over 35% in size
Summary of the method: as §3

[17] = qHTS RealTime-Glo MT Cell Viability Assay in HepG2 cells - 16 hour (AID 1224885); note: nearly all actives have a fitted effect of over 50% in size
Summary of the method: as §1

[18] = qHTS RealTime-Glo MT Cell Viability Assay in HEK293 cells - 24 hour (AID 1224886)
Summary of the method: as §2

[19] = A CellTox Green Cytotoxicity Assay to monitor cytotoxicity in HepG2 cells - 24 hour (AID 1224878); note: nearly all actives have a fitted effect of over 45% in size
Summary of the method: as §6

[20] = A CellTox Green Cytotoxicity Assay to monitor cytotoxicity in HepG2 cells - 16 hour (AID 1224876); note: nearly all actives have a fitted effect of over 45% in size
Summary of the method: as §6
% is set by controls: 0 for no effect and ±100 for the full control effect.

CCc1ncc(C)[nH]1
inactive: outcome [1] | outcome [2] | outcome [3] | outcome [4] | Potency [5] | outcome [6] | outcome [7] | max response [8] 1.1% | Potency [9] | outcome [10] | Potency [11] | Potency [12] | Potency [13] | Potency [14] | Potency [15] | Potency [16] | outcome [17] | outcome [18]

COC(=O)c1ccc(C(=O)O)cc1
inactive: outcome [1] | outcome [2] | outcome [3] | outcome [4] | Potency [5] | outcome [6] | outcome [7] | max response [8] 1.5% | Potency [9] | outcome [10] | Potency [19] | Potency [11] | Potency [12] | Potency [13] | Potency [14] | Potency [15] | Potency [16] | outcome [17] | outcome [18]

C=C(C)C(=O)OCCOC1CC2CC1C1C=CCC21 (configuration not stated)
inactive: outcome [1] | outcome [2] | outcome [3] | outcome [4] | Potency [5] | outcome [6] | outcome [7] | max response [8] 0.272% | Potency [9] | Potency [20] | outcome [10] | Potency [11] | Potency [12] | Potency [13] | Potency [14] | Potency [15] | Potency [16] | outcome [17] | outcome [18]

Cc1ccc(N)nc1
inactive: outcome [1] | outcome [2] | outcome [3] | outcome [4] | Potency [5] | outcome [6] | outcome [7] | max response [8] 0.353% | Potency [9] | outcome [10] | Potency [11] | Potency [12] | Potency [13] | Potency [14] | Potency [15] | Potency [16] | outcome [17] | outcome [18]

COc1cc2nc(N3CCN(C(=O)C4CCCO4)CC3)nc(N)c2cc1OC (configuration not stated)
inactive: outcome [1] | outcome [2] | outcome [3] | outcome [4] | Potency [5] | outcome [6] | outcome [7] | max response [8] -19.2% | Potency [9] | outcome [10] | Potency [19] | Potency [11] | Potency [12] | Potency [14] | Potency [15] | Potency [16] | outcome [17] | outcome [18]

O=C1c2ccccc2C(=O)N1CO
inactive: outcome [1] | outcome [2] | outcome [3] | outcome [4] | Potency [5] | outcome [6] | outcome [7] | max response [8] -6.25% | Potency [9] | Potency [20] | outcome [10] | Potency [19] | Potency [12] | Potency [14] | Potency [15] | Potency [16] | outcome [17] | outcome [18]

CC(=O)OCC(=O)[C@@]1(O)CC[C@H]2[C@@H]3CCC4=CC(=O)C=C[C@]4(C)[C@H]3[C@@H](O)C[C@@]21C
inactive: outcome [1] | outcome [2] | outcome [3] | outcome [4] | Potency [5] | outcome [6] | outcome [7] | max response [8] -2.13% | Potency [9] | Potency [20] | outcome [10] | Potency [11] | Potency [13] | Potency [14] | Potency [15] | Potency [16] | outcome [17] | outcome [18]
active: Potency [12] 21.3 µM

CCNC(=O)C(C)OC(=O)Nc1ccccc1 (configuration not stated)
inactive: outcome [1] | outcome [2] | outcome [3] | outcome [4] | Potency [5] | outcome [6] | outcome [7] | max response [8] -1.79% | Potency [9] | Potency [20] | outcome [10] | Potency [19] | Potency [12] | Potency [13] | Potency [14] | Potency [15] | Potency [16] | outcome [17] | outcome [18]

CC1(C)CC(N)CC(C)(C)N1
inactive: outcome [1] | outcome [2] | outcome [3] | outcome [4] | Potency [5] | outcome [6] | outcome [7] | max response [8] 16.7% | Potency [9] | Potency [20] | outcome [10] | Potency [11] | Potency [13] | Potency [14] | Potency [15] | Potency [16] | outcome [17] | outcome [18]

Clc1ccc2c(c1)Nc1ccccc1S2
inactive: outcome [1] | outcome [2] | outcome [3] | outcome [4] | Potency [5] | outcome [6] | outcome [7] | max response [8] -17.2% | Potency [9] | outcome [10] | Potency [19] | Potency [11] | Potency [12] | Potency [13] | Potency [14] | Potency [15] | Potency [16] | outcome [17] | outcome [18]

CN1C(CCl)Nc2cc(Cl)c(S(N)(=O)=O)cc2S1(=O)=O (configuration not stated)
inactive: outcome [1] | outcome [2] | outcome [3] | outcome [4] | Potency [5] | outcome [6] | outcome [7] | max response [8] -6.26% | Potency [9] | outcome [10] | Potency [19] | Potency [11] | Potency [12] | Potency [14] | Potency [15] | Potency [16] | outcome [17] | outcome [18]

COc1ccc2cc(CCC(C)=O)ccc2c1
inactive: outcome [1] | outcome [2] | outcome [3] | outcome [4] | Potency [5] | outcome [6] | outcome [7] | max response [8] -11.3% | Potency [9] | Potency [20] | outcome [10] | Potency [19] | Potency [12] | Potency [13] | Potency [14] | Potency [15] | Potency [16] | outcome [17] | outcome [18]
